# Data reported in PubChem BioAssay (NCI).
# This is part of a sample that, as a whole, favours compounds with a hit. Of some 79,000 tested, about 15% had one in any assay. Values without a mark were called inactive. Calls of active or inactive are those of the source. Cut-off read from the data, not from the text of the source: active = growth inhibition above about 70%; inactive = the rest.
# Assay: NCI Yeast Anticancer Drug Screen. Data for the mec2-1 strain (AID 157)
# Conditions: S. cerevisiae mec2-1 strain, hits give high values
# Procedure: Growth inhibition of yeast strains with defined genetic alterations is measured as a screen for potential anti-cancer activity. Selected strains with alterations in DNA damage repair or cell cycle control were exposed to compounds and growth inhibition was measured relative to vehicle treated controls. The strain used in this assay is mec2-1
# [1] = at 5.0 µM (retest, dose inferred, filed as 0.5)
# [2] = at 50.0 µM (retest, dose inferred, filed as 5.0)
structure (smiles),measurement,setting,value
CCC1(O)C(=O)OCc2c1cc1n(c2=O)Cc2cc3cc(Cl)ccc3nc2-1 (stereo unspecified),growth inhibition,at 1.2 µM,60%
same,growth inhibition,at 3.7 µM,88% (active)
same,growth inhibition,[1],87% (active)
same,growth inhibition,at 11.0 µM,93% (active)
same,growth inhibition,at 33.0 µM,92% (active)
same,growth inhibition,[2],88% (active)
same,growth inhibition,at 50.0 µM,92.7% (active)
same,growth inhibition,at 100.0 µM,89% (active)
CC1=C(CO)C2=C(C)C3(CC3)[C@@](C)(O)C(=O)C2=C1,growth inhibition,at 1.2 µM,0%
same,growth inhibition,at 3.7 µM,-1%
same,growth inhibition,at 11.0 µM,1%
same,growth inhibition,at 33.0 µM,19%
same,growth inhibition,at 50.0 µM,-0.75%
same,growth inhibition,at 100.0 µM,66%
N#C[SH2+].N#C[SH2+].N#C[SH2+].N#C[SH2+].[Cu+2].c1ccc(C[P+](c2ccccc2)(c2ccccc2)c2ccccc2)cc1,growth inhibition,[1],5%
same,growth inhibition,[2],95% (active)
same,growth inhibition,at 50.0 µM,97.8% (active)
O=C1C(Br)=CC2(C=C1Br)CCNc1c(O)c3c4c(c12)=NCCC=4C=N3,growth inhibition,[1],15%
same,growth inhibition,[2],44%
same,growth inhibition,at 50.0 µM,46.5%
CCC(C)N1CN(c2ccccc2)C2(CCN(CC3COc4ccccc4O3)CC2)C1=O (stereo unspecified),growth inhibition,[1],-5%
same,growth inhibition,[2],1%
same,growth inhibition,at 50.0 µM,4.4%
O=C1[O][Hg][c]2cccc3cccc1c23,growth inhibition,[1],100% (active)
same,growth inhibition,[2],99% (active)
same,growth inhibition,at 50.0 µM,99% (active)
COc1ccc(CNCCc2ccc(O)c(OC)c2)cc1O,growth inhibition,[1],1%
same,growth inhibition,[2],3%
same,growth inhibition,at 50.0 µM,-2.8%
O=C(Nc1ccccc1)OC(C[N+](=O)[O-])C(Cl)(Cl)Cl (stereo unspecified),growth inhibition,[1],10%
same,growth inhibition,[2],100% (active)
same,growth inhibition,at 50.0 µM,95.8% (active)
[Br][Cd][Br].c1ccc([PH+](c2ccccc2)c2ccccc2)cc1.c1ccc([PH+](c2ccccc2)c2ccccc2)cc1,growth inhibition,[1],20%
same,growth inhibition,[2],84% (active)
same,growth inhibition,at 50.0 µM,89.5% (active)
CCOP(=S)(OCC)OC(c1ccc(Cl)cc1)c1ccc(Cl)cc1,growth inhibition,[1],0%
same,growth inhibition,[2],-7%
same,growth inhibition,at 50.0 µM,6.2%
c1ccc2c[n+](CCCCCCCCCC[n+]3ccc4ccccc4c3)ccc2c1,growth inhibition,[1],70% (active)
same,growth inhibition,[2],98% (active)
same,growth inhibition,at 50.0 µM,91.2% (active)
